What all share (assay): NCI-60 one-dose screen, 48 h (100 = growth as untreated, 0 = no growth, -100 = all killed)
Common to all, as to details: 10 µM unless noted

The test system of assay [1] is NCI-H226 lung.
Assay [2] concerns NCI-H322M lung.
The subject of assay [3] is HOP-62 NSCLC.
For assay [4], the system named is NCI-H460 lung.
For assay [5], the system named is HOP-92 NSCLC.
Assay [6] concerns NCI-H522 lung.
Assay [7] has as its system A549/ATCC NSCLC.
For assay [8], the system named is 786-0 renal.
Assay [9] has as its system COLO 205 colon.
In assay [10] the test system is DU-145 prostate.
For assay [11], the system named is K-562 leukemia.
Assay [12] has as its system MALME-3M melanoma.
The subject of assay [13] is MDA-MB-231 breast.
Assay [14] concerns RXF 393 renal.
Assay [15] has as its system SF-268 CNS.
The subject of assay [16] is SF-295 CNS.
The test system of assay [17] is SF-539 CNS.
The subject of assay [18] is UACC-257 melanoma.
Assay [19] relates to M14 melanoma.
The test system of assay [20] is HCT-15 colon.

The panel holds about 83,000 compounds, 20% with a hit somewhere; the sample as a whole holds those more often.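 Values shown are percent growth following 48 h exposure of cells in 96-well plates to a single concentration of compound; below 10 was considered active.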 Unmarked numbers belong to inactive results. The source made the active and inactive calls.

For the compound `C=CCSc1ccc2c(c1)C(N1CCNCC1)=Nc1ccccc1O2`, the growth in [1] is 87.4% [8.25 µM]; in assay [2], 85.6% [8.25 µM]; in [3], 84.7% [8.25 µM]; in [4], 85.7% [8.25 µM]; in assay [5], 34.2% [8.25 µM]; in assay [6] it was 74% [8.25 µM]. The growth is 71.7% [8.25 µM] in assay [7]; 60.4% [8.25 µM] in assay [8]; 7.69% [8.25 µM] (active) in [9]; 90.8% [8.25 µM] in [10]; 29.3% [8.25 µM] in [11]; 86.6% [8.25 µM] in [12]. For the same compound, the growth in assay [13] was 77.8% [8.25 µM]; in assay [14] it was 63% [8.25 µM]; in assay [15], 74.8% [8.25 µM]; in [16], 85.1% [8.25 µM]; in assay [17], 74.1% [8.25 µM]; in assay [18], 83% [8.25 µM]. The growth in assay [19] is 83.4% [8.25 µM]; in assay [20] it was 85.3% [8.25 µM].

In the case of `CC(=NNc1ncnc2ccccc12)c1ccc(S(C)(=O)=O)cc1`, the growth in assay [1] was 96.8%; in assay [2], 100%; in [3] it was 95%; in [4], 108%; in assay [5] it was 95.1%; in [6] it was 100%. For the same compound, the growth in assay [7] is 111%; in [8], 102%; in [9], 113%; in assay [10], 115%; in assay [11] it was 96.9%; in [12] it was 98.3%. The growth was 93% in assay [13]; 114% in assay [14]; 108% in [15]; 97.1% in assay [16]; 97.6% in [17]; 108% in [18]. Further, the results for the growth in assay [19] and in [20] were 92.5% and 96.5%, respectively.

For the compound `CO/N=C1\CCc2c(sc(NC(=O)c3cccc(C(F)(F)F)c3)c2C(N)=O)C1`, the growth in [1] is -10.4% (active); in [2], 19.9%; in assay [3] it was -0.189% (active); in assay [4], 2.77% (active); in assay [5] it was -12.7% (active); in assay [6] it was 26.5%. Moreover, the growth is -9.56% (active) in [7]; 1.79% (active) in [8]; 72.6% in [9]; 52.9% in assay [10]; 70.1% in [11]; 29.4% in [12]. Moreover, the growth is 37.7% in [13]; -6% (active) in assay [14]; 51.8% in assay [15]; 30.8% in assay [16]; 34.2% in assay [17]; 66% in assay [18]. Further, the figures for the growth in [19] and in assay [20] were 47.7% and 64.6%, respectively.

For the compound `CC(=O)c1ccc(Nc2nc(SC(C)C)nc(-c3ccccc3)c2C#N)cc1`, the growth in assay [1] is 123%; in assay [2] it was 98.7%; in assay [3], 92.7%; in assay [4] it was 101%; in assay [5], 70.2%; in assay [6], 86.8%. Further, the growth in assay [7] is 93.5%; in assay [8], 84.7%; in assay [9], 114%; in [10], 91.2%; in [11], 92.6%; in [12] it was 112%. Besides, the growth in assay [13] was 95.7%; in assay [14], 103%; in assay [15] it was 91.9%; in assay [16], 109%; in assay [17], 95.5%; in assay [18] it was 108%. Further, the results for the growth in [19] and in assay [20] were 118% and 101%, respectively.

With `O=C(CSc1nc2sc3c(c2c(=O)n1-c1ccc(Cl)cc1)CCCC3)N/N=C/c1ccc(F)cc1`, the growth in assay [1] was 113%; in assay [2] it was 104%; in assay [3], 105%; in assay [4], 81.4%; in assay [5] it was 97.3%; in assay [6] it was 100%. For the same compound, the growth in [7] is 88.1%; in assay [8], 98.9%; in assay [9], 117%; in [10] it was 82.1%; in [11], 45.4%; in assay [12], 100%. The growth in assay [13] is 86.2%; in assay [14] it was 118%; in assay [15], 102%; in assay [16], 106%; in assay [17], 102%; in assay [18], 109%. Besides, the growth is 90.5% in [19] and 73.9% in assay [20].

On to `O=C(CN1C(=O)/C(=C/c2ccccc2)SC1=S)N1CCOCC1`, for which the growth in assay [1] is 105%; in [2], 91.9%; in assay [3], 97%; in [4], 105%; in [5], 102%; in [6], 68.2%. In addition, the growth in assay [7] is 97.4%; in [8], 92.3%; in assay [9], 116%; in assay [10], 103%; in assay [11], 77.4%; in assay [12], 83.6%. Besides, the growth is 95.2% in assay [13]; 105% in [14]; 102% in assay [15]; 103% in [16]; 95.8% in assay [17]; 95.8% in [18]. The growth is 88.5% in [19] and 88.2% in assay [20].
